Screens: PubChem BioAssay, Buhrlage Lab, Dana-Farber Cancer Institute and Novartis Institutes for BioMedical Research (Cambridge, Mass)
Shown are actives, neighbours in structure and some others; about 4.6% of the full set was active somewhere.
UCHL1 block – human UCHL1 deubiquitinase inhibition; purified UCHL1, Ub-rhodamine cleavage fluorescence; inhibition, % at 20 µM; P09936; actives 0.2% (n = 47,000); AID 1645859
USP8 block – blocks human USP8 ubiquitin-rhodamine cleavage | inhibition, % at 20 µM | actives 4.2% (n = 47,000) | purified USP8, Ub-rhodamine cleavage fluorescence, 30 min | P40818
Target sequence (P40818 whole entry, looked up): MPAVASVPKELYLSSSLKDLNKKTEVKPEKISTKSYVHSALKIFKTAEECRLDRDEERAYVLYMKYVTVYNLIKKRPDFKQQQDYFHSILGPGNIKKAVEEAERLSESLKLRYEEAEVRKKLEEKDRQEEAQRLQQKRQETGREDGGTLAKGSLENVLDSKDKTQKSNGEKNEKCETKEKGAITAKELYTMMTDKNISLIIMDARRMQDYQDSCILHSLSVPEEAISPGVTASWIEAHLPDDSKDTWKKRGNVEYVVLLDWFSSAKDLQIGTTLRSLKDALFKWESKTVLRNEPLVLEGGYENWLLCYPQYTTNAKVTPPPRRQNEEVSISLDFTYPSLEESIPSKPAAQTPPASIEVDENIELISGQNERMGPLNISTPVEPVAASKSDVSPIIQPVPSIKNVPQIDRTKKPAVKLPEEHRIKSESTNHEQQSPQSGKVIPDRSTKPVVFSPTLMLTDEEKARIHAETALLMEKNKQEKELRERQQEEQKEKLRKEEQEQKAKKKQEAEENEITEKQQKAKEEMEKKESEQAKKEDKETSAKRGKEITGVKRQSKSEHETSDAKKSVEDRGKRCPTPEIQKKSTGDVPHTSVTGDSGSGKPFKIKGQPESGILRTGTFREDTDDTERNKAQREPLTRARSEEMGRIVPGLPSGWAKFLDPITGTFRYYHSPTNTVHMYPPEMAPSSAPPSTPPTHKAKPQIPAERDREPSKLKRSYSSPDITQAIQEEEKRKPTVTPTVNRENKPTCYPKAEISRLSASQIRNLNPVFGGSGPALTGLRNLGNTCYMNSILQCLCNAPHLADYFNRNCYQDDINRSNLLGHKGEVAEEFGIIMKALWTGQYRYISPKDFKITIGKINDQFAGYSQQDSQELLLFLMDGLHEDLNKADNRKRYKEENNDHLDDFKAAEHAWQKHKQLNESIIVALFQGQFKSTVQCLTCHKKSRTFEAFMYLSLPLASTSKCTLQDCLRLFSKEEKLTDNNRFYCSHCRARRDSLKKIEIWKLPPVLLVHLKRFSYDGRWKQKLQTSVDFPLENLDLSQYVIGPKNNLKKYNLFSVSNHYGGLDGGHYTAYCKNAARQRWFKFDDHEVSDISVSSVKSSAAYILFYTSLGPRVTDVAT
USP10 block – inhibitors of human USP10 deubiquitinase; Q14694; purified USP10, Ub-rhodamine fluorescence, 60 min; actives 1.1% (n = 47,000); inhibition, % at 20 µM
USP7 block – blocks human USP7 ubiquitin-rhodamine cleavage; purified USP7, Ub-rhodamine cleavage fluorescence; inhibition, % at 20 µM; actives 0.3% (n = 47,000); Q93009; AID 1645854
* = called active by the depositor; x = no result given. No stated cut-off is given here; in the data, active means inhibition above about 30%; inactive means the rest.

SMILES	UCHL1 block	USP8 block	USP10 block	USP7 block
Cc1nc(Nc2ccc(Oc3ccccc3)cc2)cc(-c2ccncc2)n1	9	-5	5	9
N#Cc1ccc(-c2ccc(OCC(=O)Nc3ccc4c(c3)CCC4)cc2)cc1	2	36*	20	11
c1ccc(-c2cc(-c3nnc4c5ccccc5cnn34)[nH]n2)cc1	1	1	3	4
Cn1cc2nc(SCC(=O)NCc3ccccc3Cl)n(CC3CC3)c(=O)c2n1	-1	42*	3	-3
O=C(Nc1ccc2c(c1)OCO2)c1[nH]nc2c1CCc1ccccc1-2	9	85*	11	0
C=C1CCC2[C@](C)(CCC[C@]2(C)C(=O)OC)[C@H]1CCc1ccoc1CNC(CCSC)C(=O)O (some centres not stated)	-7	43*	-8	2
O=S(=O)(Nc1ccc2[nH]ncc2c1)c1ccc2c(c1)CCC2	-5	11	2	-4
Nc1ncc(-c2ccc(F)cc2)c(C2CN(C(=O)C3CCCC3)C2)n1	3	3	-2	15
Cc1ccc(/C=C/C(=O)Cc2ccccc2)cc1	7	23	9	7
CCOc1ccccc1NC(=O)Cn1c(=O)n(CCC(=O)NCc2ccc3c(c2)OCO3)c(=O)c2sccc21	7	54*	69*	29
Cc1ccc(-n2cc(C(=O)N3CCN(c4ccccc4)CC3)nn2)cc1	0	40*	6	2
CCc1ccc(NC(=O)CN2CCC(C(=O)c3ccc(F)cc3)CC2)cc1	2	3	3	0
Cc1cn[nH]c1CC1CCCN(C(=O)c2cc3ccccc3[nH]2)C1 (configuration not stated)	3	3	5	0
O=C(c1noc2c1CCCC2)N1C[C@@H](O)[C@H](N2CCOCC2)C1	0	3	0	-2
Cc1ccc(-n2cc(C(=O)N3CCc4ccccc4C3)nn2)cc1	-2	19	1	0
COc1ccccc1OCCCn1c(CNC(=O)c2ccco2)nc2ccccc21	0	3	1	-4
c1cc(N2CCOCC2)ncc1-c1noc(CN2CCCCCC2)n1	0	-48	-8	-8
COC(=O)C1=CC(OC)=C(Cl)C(=O)C12OC(=O)c1c(O)cc(C)cc1O2 (configuration not stated)	33*	-4	2	-92
O=C(Nc1ccccc1C(=O)O)c1ccc(CSCc2ccccc2)cc1	6	-18	51*	-34
COc1ccc(-c2cc3nc([C@H](C)NC(=O)COc4ccccc4F)nn3cn2)cc1	7	17	18	27
Cn1ccc2ccn(CC(=O)Nc3cccc(Cl)c3)c(=O)c21	1	1	1	x
COc1ccccc1NC(=O)CN1C(=O)c2cccnc2Sc2ccccc21	0	0	-4	4
Cc1cccc(-n2ccc(=O)c(-c3nc(-c4ccc(Cl)c(F)c4)no3)n2)c1	1	11	0	3
Cc1noc(-c2cccnc2-n2cnc(C(=O)Nc3ccccc3C)c2)n1	0	26	-4	3
O=C(Nc1cc(F)c2nc(N3CCOCC3)ccc2c1)c1ccc(Br)o1	4	86*	-8	-9
SMILES	UCHL1 block	USP8 block	USP10 block	USP7 block
O=C(Nc1ccccc1)c1ccnc(Nc2ccc(F)cc2)c1	0	40*	1	-6
Cc1ccc(NS(=O)(=O)c2cccc(C(=O)NC3CCN(Cc4ccccc4)CC3)c2)c(C)c1	7	-1	0	2
CCn1nnc2cc(C(=O)NCc3ccc4c(c3)OCO4)ccc21	-3	-12	-1	-2
OC(CSc1ccc(Cl)cc1)CN1CCN(c2ccccc2)CC1 (configuration not stated)	1	-15	2	-18
O=C(c1cc(S(=O)(=O)Nc2ccc(Cl)cc2)ccc1Cl)N1CCCc2ccccc21	5	-24	36*	-20
c1cnc(N2CCC(c3ccnc(Nc4cncnc4)n3)CC2)nc1	0	22	1	0
O=C(CCCn1c(=O)c2sccc2n(CC(=O)NCCC2=CCCCC2)c1=O)NCc1ccc2c(c1)OCO2	-3	4	15	-1
CCC1CN2C=Nc3oc(C)c(C(=O)Nc4cccnc4)c3C2=N1 (configuration not stated)	-2	-3	-8	-5
Clc1ccc2nc(COc3ccccc3Cc3ccccc3)[nH]c2c1	4	63*	9	-8
COc1cc2c(=O)n(CCC(=O)NC3CCCC3)c(=O)n(CC(=O)Nc3cccc(Cl)c3)c2cc1OC	7	-29	31*	-7
O=C(Cn1c(=O)c2sccc2n(CC(=O)NCCC2=CCCCC2)c1=O)NCc1ccccc1Cl	2	17	37*	18
COc1cc(CC(=O)Nc2cc(S(=O)(=O)N3CCCCC3)ccc2Cl)cc(OC)c1OC	4	15	-1	6
COc1ccc(C(=O)/C=C\c2cn(-c3ccccc3)nc2-c2cccs2)cc1	3	2	1	13
O=C(NC(Cc1ccccc1)c1nc2ccccc2[nH]1)c1ccccc1-c1ccccc1 (configuration not stated)	0	54*	-3	1
Cc1ccccc1NC(=O)Cn1ccc2ccn(Cc3ccccc3)c2c1=O	-4	49*	19	8
CC1=CC(=O)C(C2=C(O)C(=O)C(C)=CC2=O)=C(O)C1=O	13	32*	8	-122
CCCCOc1ccc(CNc2cc(-n3nc(C)cc3C)ncn2)cc1	10	-14	8	14
NC1=NC2(CCC(c3ccccc3)CC2)n2c(nc3cc4c(cc32)OCCCO4)N1 (configuration not stated)	2	-80	-1	-2
Cc1ccc(-n2nc(C)c3c2NC(=O)CC3C(=O)c2cc3ccccc3o2)cc1C (configuration not stated)	3	5	10	-1
Cc1cc(=O)[nH]c(N2CCN(c3ccc(Cl)cc3)CC2)n1	1	25	3	-18
COc1ccc(CNC(=O)CCc2nnc3n(Cc4ccccc4Cl)c(=O)c4ccccc4n23)cc1	9	38*	14	7
O=c1[nH]cccc1NS(=O)(=O)c1ccc(F)cc1	26	93*	-1	-54
CCc1cc(=O)n(CC(=O)Nc2ccc3c(c2)OCCO3)c2c1c(C)nn2-c1ccc(C)cc1	4	44*	7	6
FC(F)(F)c1cccc(Nc2nc(-c3ccccn3)nc3ccccc23)c1	6	22	22	13
O=C(NCc1ccc(Br)cc1)c1cc(-c2cccnc2)n[nH]1	3	90*	21	29
